From PubChem BioAssay (Tox21)
Results filed as inconclusive are left out. Where a call stands in place of a potency, no number is given. Active and inactive are the calls of the source. Unless noted, calls come from the whole dose curve; as a rule, active = well fitted curve in the direction sought with a large enough effect in the repeat runs; inconclusive = weak or mixed curves; inactive = no such curve, though single readings can be large; an effect the other way counts as inactive or inconclusive.

Columns and labels:
[1] = qHTS assay to identify small molecule agonists of the peroxisome proliferator-activated receptor delta (PPARd) signaling pathway - cell viability counter screen (AID 743211); note: nearly all actives have a fitted effect of over 55% in size; note: potency is the fitted concentration of half-maximal effect
How it was run: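 In the same wells used for beta-lactamase reporter measurement, cytotoxicity is scored by CellTiter-Glo. HEK293H PPARd-bla cells receive compound for 17 h at 37C following a 5 h settling period.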

[2] = qHTS assay to identify small molecule antagonists of the peroxisome proliferator-activated receptor delta (PPARd) signaling pathway - cell viability counter screen (AID 743213); note: nearly all actives have a fitted effect of over 50% in size; note: potency is the fitted concentration of half-maximal effect
How it was run: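 CellTiter-Glo was added to PPARd-bla HEK293H wells following 17 h compound treatment in the presence of 300 nM L165041. Luminescence was recorded after 30 min at room temperature.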

[3] = molecular target: Peroxisome proliferator-activated receptor delta (Homo sapiens) (UniProt Q03181); test: qHTS assay to identify small molecule antagonists of the peroxisome proliferator-activated receptor delta (PPARd) signaling pathway (AID 743215; active = well fitted inhibition curve with a large enough effect in the signal ratio in the repeat runs, not every such curve was filed as active; the % refers to the signal ratio;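 note: cells stimulated with agonist L165041 at 300 nM final during compound exposure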; note: potency is the fitted concentration of half-maximal effect)
How it was run: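 HEK293H GeneBLAzer PPARd UAS-bla reporter cells; cpd + L165041 300 nM final, 17 h 37 C; LiveBLAzer B/G FRET substrate 2 h RT; fluorescence intensity read-out. Antagonist mode.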

[4] = molecular target: Bile acid receptor (Homo sapiens) (UniProt Q96RI1); test: qHTS assay to identify small molecule antagonists of the farnesoid-X-receptor (FXR) signaling pathway (AID 743217; active = well fitted inhibition curve with a large enough effect in the signal ratio in the repeat runs, not every such curve was filed as active; the % refers to the signal ratio)
How it was run: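 Read-out: beta-lactamase FRET fluorescence (LiveBLAzer B/G substrate, 2 h, room temperature) in GeneBLAzer FXR-UAS-bla HEK 293T cells. Compounds were co-dosed with 50 uM chenodeoxycholic acid (final) and incubated 16 h at 37 °C.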

[5] = qHTS assay to identify small molecule agonists of the farnesoid-X-receptor (FXR) signaling pathway - cell viability counter screen (AID 743218); note: nearly all actives have a fitted effect of over 45% in size; note: potency is the fitted concentration of half-maximal effect
How it was run: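 Luminescence from CellTiter-Glo, read after 30 min at RT, reports viability of GeneBLAzer FXR-UAS-bla HEK 293T cells treated 16 h with compounds in the wells used for the beta-lactamase reporter.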

[6] = molecular target: Bile acid receptor (Homo sapiens) (UniProt Q96RI1); test: qHTS assay to identify small molecule agonists of the farnesoid-X-receptor (FXR) signaling pathway (AID 743220; active = well fitted activation curve with a large enough effect in the signal ratio in the repeat runs, not every such curve was filed as active; the % refers to the signal ratio; note: potency is the fitted concentration of half-maximal effect)
How it was run: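 FXR-UAS-bla HEK 293T cells carrying a UAS-driven beta-lactamase reporter were plated for 5 h at 37C/5% CO2, then exposed to DMSO-dissolved Tox21 10K compounds for 16 h at 37C. A LiveBLAzer B/G FRET substrate was loaded for 2 h at room temperature before fluorescence reading.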

[7] = qHTS assay to identify small molecule antagonists of the farnesoid-X-receptor (FXR) signaling pathway - cell viability counter screen (AID 743221; active = well fitted cell-killing curve with a large enough effect in the repeat runs, not every such curve was filed as active; note: nearly all actives have a fitted effect of over 50% in size)
How it was run: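 Here viability was scored by luminescence after CellTiter-Glo addition to wells already read for beta-lactamase. Prior treatment: compound plus CDCA (50 uM final), 16 h, 37 C, HEK 293T FXR-bla cells.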

[8] = molecular target: Vitamin D3 receptor (Homo sapiens) (UniProt P11473); test: qHTS assay to identify small molecule agonists of the vitamin D receptor (VDR) signaling pathway (AID 743222; calls by dose curve)
How it was run: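 Beta-lactamase reporter readout (LiveBLAzer B/G FRET, 2 h RT) in VDR-bla cells after 16 h compound treatment at 37C, 5% CO2; cells pre-incubated 4 h before pin transfer of DMSO solutions.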

[9] = qHTS assay to identify small molecule agonists of the vitamin D receptor (VDR) signaling pathway - cell viability counter screen (AID 743224); note: nearly all actives have a fitted effect of over 50% in size; note: potency is the fitted concentration of half-maximal effect
How it was run: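 Cytotoxicity counter screen: VDR-bla cells, 16 h compound exposure at 37C, 5% CO2; CellTiter-Glo luminescence, 30 min RT, same wells as bla read.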

[10] = qHTS assay to identify small molecule antagonists of the vitamin D receptor (VDR) signaling pathway - cell viability counter screen (AID 743225); note: nearly all actives have a fitted effect of over 50% in size; note: potency is the fitted concentration of half-maximal effect
How it was run: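 Compounds were pinned onto VDR-bla HEK 293T cells together with 1-alpha,25-dihydroxyvitamin D3 at 3 nM final. After 16 h at 37C and 5% CO2 plus the reporter readout, cell viability was measured by CellTiter-Glo luminescence (30 min, room temperature).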

[11] = qHTS assay to identify small molecule agonists of the NFkB signaling pathway - cell viability counter screen (AID 1159515; calls by dose curve; note: nearly all actives have a fitted effect of over 55% in size; note: potency is the fitted concentration of half-maximal effect)
How it was run: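 ME-180 NFkB-bla cells, 2,000/well; overnight attach; compound 5 hr, 37 C/5% CO2; LiveBLAzer substrate 1.5 hr RT; then CellTiter-Glo in same wells, 30 min RT, luminescence read.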

[12] = qHTS assay to identify small molecule agonists of the endoplasmic reticulum stress response signaling pathway - cell viability counter screen (AID 1159517; calls by dose curve)
How it was run: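 ESRE-bla HeLa cells (1,500/well) were plated overnight at 37 C and exposed to compounds for 5 hr. After the 2 hr beta-lactamase substrate read, CellTiter-Glo went into the same wells, and luminescence was read after 30 min at room temperature.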

[13] = qHTS assay to identify small molecule antagonists of the retinoid-related orphan receptor gamma (ROR-gamma) signaling pathway - cell viability counter screen (AID 1159520); note: nearly all actives have a fitted effect of over 50% in size
How it was run: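 Cytotoxicity was read from cellular ATP (CellTiter-Glo luminescence) after 16 hr at 37 C with 1 uM doxycycline induction. The inducer was added 2 hr after compound transfer to Tet-on ROR gamma CHO cells.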

[14] = molecular target: Nuclear receptor ROR-gamma (Homo sapiens) (UniProt P51449); test: qHTS assay to identify small molecule antagonists of the retinoid-related orphan receptor gamma (ROR-gamma) signaling pathway (AID 1159521; note: nearly all actives have a fitted effect of over 50% in size; note: potency is the fitted concentration of half-maximal effect)
How it was run: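 Test compounds were applied to Tet-on RORγ CHO cells 2 h ahead of doxycycline hyclate (1 uM final). Luciferase reporter activity was quantified by luminescence after 16 h at 37 C and 5% CO2.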

[15] = qHTS assay to identify small molecule agonists of the AP-1 signaling pathway - cell viability counter screen (AID 1159525; calls by dose curve; note: nearly all actives have a fitted effect of over 55% in size; note: potency is the fitted concentration of half-maximal effect)
How it was run: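 Intracellular ATP by Cell Titer Glo luminescence (30 min, RT) in the same ME-180 AP-1-bla wells after the 5 h compound exposure at 37 °C. Normalised to tetra n-octyl ammonium bromide and DMSO controls.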

[16] = qHTS assay to identify small molecule agonists of the AP-1 signaling pathway (AID 1159526; calls by dose curve; note: potency is the fitted concentration of half-maximal effect)
[17] = molecular target: Retinoic acid receptor RXR-alpha (Homo sapiens) (UniProt P19793); test: qHTS assay to identify small molecule agonists of the RXR signaling pathway (AID 1159527; calls by dose curve; note: nearly all actives have a fitted effect of over 35% in size; note: potency is the fitted concentration of half-maximal effect)
How it was run: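 Using 9-cis retinoic acid as the reference agonist, chemicals were tested in HEK 293T cells […] for 16 hr; substrate loading lasted 2 hr at room temperature.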

[18] = molecular target: Peroxisome proliferator-activated receptor delta (Homo sapiens) (UniProt Q03181); test: qHTS assay to identify small molecule agonists of the peroxisome proliferator-activated receptor delta (PPARd) signaling pathway (AID 743212; calls by dose curve)
How it was run: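 Beta-lactamase reporter readout: a ratiometric FRET signal from the LiveBLAzer substrate after 2 h at room temperature. Compound exposure at 37 °C in PPARδ-bla HEK293H cells driven by an upstream activator sequence.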

[19] = molecular target: Vitamin D3 receptor (Homo sapiens) (UniProt P11473); test: qHTS assay to identify small molecule antagonists of the vitamin D receptor (VDR) signaling pathway (AID 743223; active = well fitted inhibition curve with a large enough effect in the signal ratio in the repeat runs, not every such curve was filed as active; the % refers to the signal ratio)
How it was run: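 Inhibition of agonist-driven VDR signalling is scored in VDR-bla cells: 3 nM final 1alpha,25-dihydroxyvitamin D3 plus compound, 16 h at 37C, then beta-lactamase detection by FRET substrate fluorescence after 2 h.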

[20] = qHTS assay to identify small molecule agonists of the endoplasmic reticulum stress response signaling pathway (AID 1159516; active = well fitted activation curve with a large enough effect in the signal ratio in the repeat runs, not every such curve was filed as active; the % refers to the signal ratio)
How it was run: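 HeLa ESRE-bla reporter line; cpd 5 h, 37 C/5% CO2; LiveBLAzer B/G FRET substrate 2 h RT; ex 405, em 460/530 nm.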

Sequence of Vitamin D3 receptor (Homo sapiens) (P11473 whole entry, looked up): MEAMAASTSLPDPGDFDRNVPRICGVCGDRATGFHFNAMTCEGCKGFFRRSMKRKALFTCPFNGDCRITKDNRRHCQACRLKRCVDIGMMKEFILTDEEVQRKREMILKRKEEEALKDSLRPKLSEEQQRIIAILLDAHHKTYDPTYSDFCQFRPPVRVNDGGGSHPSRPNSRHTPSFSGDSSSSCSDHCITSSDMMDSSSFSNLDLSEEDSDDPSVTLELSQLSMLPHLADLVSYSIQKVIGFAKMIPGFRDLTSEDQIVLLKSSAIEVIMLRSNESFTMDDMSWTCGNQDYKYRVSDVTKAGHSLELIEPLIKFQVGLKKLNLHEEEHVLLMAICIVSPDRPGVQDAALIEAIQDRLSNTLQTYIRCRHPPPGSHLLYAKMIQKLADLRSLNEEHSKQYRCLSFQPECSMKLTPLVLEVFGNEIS
Sequence of Peroxisome proliferator-activated receptor delta (Homo sapiens) (Q03181 whole entry, looked up): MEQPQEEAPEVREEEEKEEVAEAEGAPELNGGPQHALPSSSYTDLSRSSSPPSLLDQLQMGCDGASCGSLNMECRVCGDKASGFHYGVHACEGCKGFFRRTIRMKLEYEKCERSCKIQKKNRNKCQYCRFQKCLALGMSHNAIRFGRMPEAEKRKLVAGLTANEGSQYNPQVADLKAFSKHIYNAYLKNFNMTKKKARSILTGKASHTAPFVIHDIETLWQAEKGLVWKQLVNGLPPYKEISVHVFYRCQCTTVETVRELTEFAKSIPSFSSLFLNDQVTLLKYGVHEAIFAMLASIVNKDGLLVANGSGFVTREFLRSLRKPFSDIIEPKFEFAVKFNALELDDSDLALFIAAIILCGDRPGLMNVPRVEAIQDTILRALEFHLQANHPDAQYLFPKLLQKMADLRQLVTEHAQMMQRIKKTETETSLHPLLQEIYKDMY
Sequence of Bile acid receptor (Homo sapiens) (Q96RI1 whole entry, looked up): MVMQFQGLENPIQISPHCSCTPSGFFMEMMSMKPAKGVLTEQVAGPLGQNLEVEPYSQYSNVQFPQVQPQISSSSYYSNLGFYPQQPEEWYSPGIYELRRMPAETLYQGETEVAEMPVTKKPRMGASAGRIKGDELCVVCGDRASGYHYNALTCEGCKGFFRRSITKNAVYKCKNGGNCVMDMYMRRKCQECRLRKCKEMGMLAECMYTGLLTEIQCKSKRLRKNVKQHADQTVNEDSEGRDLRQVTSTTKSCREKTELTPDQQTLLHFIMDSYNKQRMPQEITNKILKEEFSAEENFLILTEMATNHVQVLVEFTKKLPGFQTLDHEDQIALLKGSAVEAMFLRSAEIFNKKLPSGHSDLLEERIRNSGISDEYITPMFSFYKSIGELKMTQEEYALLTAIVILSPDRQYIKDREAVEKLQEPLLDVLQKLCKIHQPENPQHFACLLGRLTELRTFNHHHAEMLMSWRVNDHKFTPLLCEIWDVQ
Sequence of Retinoic acid receptor RXR-alpha (Homo sapiens) (P19793 whole entry, looked up): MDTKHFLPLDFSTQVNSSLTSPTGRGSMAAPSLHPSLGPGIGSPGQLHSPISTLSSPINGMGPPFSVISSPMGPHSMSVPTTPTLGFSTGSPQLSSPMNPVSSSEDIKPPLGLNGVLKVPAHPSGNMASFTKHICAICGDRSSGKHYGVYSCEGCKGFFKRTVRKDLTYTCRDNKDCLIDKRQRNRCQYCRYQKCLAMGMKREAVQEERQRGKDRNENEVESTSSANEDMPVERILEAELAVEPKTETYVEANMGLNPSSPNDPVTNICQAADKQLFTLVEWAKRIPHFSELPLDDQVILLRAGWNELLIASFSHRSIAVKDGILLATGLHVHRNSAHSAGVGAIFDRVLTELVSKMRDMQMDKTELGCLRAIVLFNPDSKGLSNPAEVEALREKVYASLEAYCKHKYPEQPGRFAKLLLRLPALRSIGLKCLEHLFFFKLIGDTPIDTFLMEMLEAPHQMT

SMILES	Potency [1]	Potency [2]	Potency [3]	Potency [4]	Potency [5]	Potency [6]	Potency [7]	Potency [8]	Potency [9]	Potency [10]	Potency [11]	Potency [12]	Potency [13]	Potency [14]	Potency [15]	Potency [16]	Potency [17]	Potency [18]	Potency [19]	Potency [20]
CCCNCCC	inactive	inactive	inactive	inactive	inactive	inactive	inactive	inactive	inactive	inactive	inactive	inactive	inactive	inactive	inactive	inactive	inactive	–	–	–
Cc1c(N)cccc1C(F)(F)F	inactive	–	inactive	–	inactive	–	inactive	inactive	inactive	inactive	inactive	inactive	inactive	inactive	inactive	inactive	inactive	inactive	inactive	–
CCOC(=O)c1ccc(C2CCC(NC[C@H](O)COc3ccc(O)c(NS(C)(=O)=O)c3)CC2)cc1 (some centres undefined)	35.9 µM (active)	–	–	–	35.9 µM (active)	inactive	–	–	40.3 µM (active)	–	inactive	–	inactive	–	–	–	–	inactive	–	inactive
CC[N+](CC)(CC)CCOc1ccc(/C=C/c2ccccc2)cc1	inactive	inactive	–	–	inactive	–	inactive	–	inactive	inactive	inactive	–	inactive	–	–	inactive	–	–	–	inactive
Nc1nc(N)nc(-c2cc(Cl)ccc2Cl)n1	inactive	inactive	inactive	inactive	inactive	inactive	inactive	–	inactive	–	inactive	inactive	inactive	inactive	inactive	inactive	inactive	–	–	–
C#C[C@]1(OC(C)=O)CC[C@H]2[C@@H]3CCC4=C/C(=N/O)CC[C@@H]4[C@H]3CC[C@@]21CC	–	inactive	inactive	–	–	inactive	–	–	inactive	inactive	inactive	–	inactive	–	–	–	–	inactive	–	inactive
CC(C)(C)c1csc(-c2cc3cc(OCc4ccccc4CC(=O)O)ccc3o2)n1	24.5 µM (active)	30.9 µM (active)	–	–	–	inactive	inactive	–	–	–	inactive	–	–	–	–	–	–	–	–	inactive
CN(C)Cc1ccccc1O	inactive	inactive	inactive	inactive	inactive	inactive	inactive	inactive	inactive	inactive	inactive	inactive	inactive	inactive	inactive	inactive	inactive	–	inactive	–
Nc1nc2c(ncn2COCCO)c(=O)[nH]1	inactive	inactive	inactive	inactive	inactive	inactive	inactive	–	–	–	inactive	inactive	inactive	inactive	inactive	inactive	inactive	–	–	–
C#C[C@]1(O)CC[C@H]2[C@@H]3[C@H](C)CC4=C(CCC(=O)C4)[C@H]3CC[C@@]21C	–	inactive	–	–	inactive	–	inactive	inactive	inactive	inactive	inactive	–	inactive	–	inactive	inactive	–	inactive	inactive	inactive
CCN(CC)C(=O)c1cc(S(=O)(=O)Cc2ccccc2)c(N2CCC(c3ccccc3)CC2)cc1N(CC)CCN(C)C	21.6 µM (active)	6.84 µM (active)	17.2 µM (active)	inactive	–	inactive	–	inactive	–	17.2 µM (active)	21.6 µM (active)	–	–	21.4 µM (active)	17.2 µM (active)	–	–	–	–	inactive
Cc1cccc(C(=O)O)c1O	inactive	inactive	inactive	inactive	inactive	inactive	inactive	inactive	inactive	–	inactive	inactive	inactive	inactive	inactive	inactive	inactive	–	–	–
O=S(=O)(O)c1ccccc1/C=C/c1ccc(-c2ccc(/C=C/c3ccccc3S(=O)(=O)O)cc2)cc1	inactive	–	–	–	inactive	31.3 µM (active)	inactive	–	inactive	inactive	inactive	inactive	inactive	inactive	inactive	31.3 µM (active)	35.2 µM (active)	–	–	–
CCCC1CCC(=O)CC1	inactive	inactive	–	–	inactive	–	inactive	–	inactive	inactive	inactive	inactive	inactive	inactive	inactive	inactive	inactive	–	–	–
O=C1NC(=O)[C@@H]2CC=CC[C@H]12	inactive	inactive	–	inactive	21.9 µM (active)	inactive	inactive	–	inactive	–	inactive	inactive	inactive	54.5 µM (active)	inactive	inactive	–	–	inactive	–
CCN(CCN)c1cccc(C)c1	inactive	inactive	–	–	inactive	–	inactive	inactive	inactive	inactive	inactive	inactive	inactive	–	inactive	inactive	–	–	inactive	–
CCCCC/C=C\C/C=C\CCCCCCCC(=O)O	inactive	inactive	inactive	inactive	–	inactive	inactive	inactive	inactive	inactive	inactive	inactive	inactive	inactive	inactive	inactive	–	inactive	–	–
O=C(O)Cc1ccccc1Nc1c(Cl)cccc1Cl	inactive	inactive	inactive	inactive	inactive	inactive	inactive	inactive	inactive	inactive	inactive	inactive	inactive	inactive	inactive	inactive	–	–	–	–
CCOC(=O)Cn1cccc1-c1nc(-c2ccc(OC)cc2)c(-c2ccc(OC)cc2)s1	inactive	inactive	–	–	–	–	inactive	–	inactive	inactive	inactive	inactive	inactive	inactive	inactive	inactive	–	–	–	–
